The values that follow come from patent US20110177501, “BIOSENSOR FOR DETECTION AND VISUALISATION OF SINGLE-STRANDED DNA” (MEDICAL RESEARCH COUNCIL, published 2011).

The target in the assay is 6-IATR-E. coli SSB (G26C) (Escherichia coli, UniProt P0AGE0 SEQ:1-177, G26C). The assay can be described thus: competition; stated only as similar result to IDCC-G26C. Conditions: tags: 6-IATR label on Cys26; chain copies: 4 (stated, tetramer); ssDNA.

In turn, “TTTTTTTTTTTTTTTTTTTTTTTTTTTTTTTTTTTTTTTTTTTTTTTTTTTTTTTTTTTTTTTTTTTTTT” yielded a binding signal of roughly 28 fold Kd vs unlabeled SSB.
